According to PubChem BioAssay AID1030 (National Center for Advancing Translational Sciences (NCATS), 2008):
The campaign covered roughly 220,000 compounds. About 16,000 (7.3%) were called active. Not shown: some 25% with an inconclusive outcome. Calls follow the shape of the dose curve; as a rule, active = well fitted inhibition curve with a large enough effect (not every such curve was filed as active); inconclusive = small, poorly fitted or top-dose-only effect, or another doubt; inactive = no such curve, though single readings can be large or run the other way. This excerpt belongs to a sample that is enriched for actives.

These compounds were tested against Aldehyde dehydrogenase 1A1 (Homo sapiens) (UniProt P00352) (assay: qHTS Assay for Inhibitors of Aldehyde Dehydrogenase 1 (ALDH1A1)). Settings: Purified ALDH1A1, NADH fluorescence, propionaldehyde substrate; series mostly up to 75.3 µM.
Chain of Aldehyde dehydrogenase 1A1 (Homo sapiens) (P00352 whole entry, looked up): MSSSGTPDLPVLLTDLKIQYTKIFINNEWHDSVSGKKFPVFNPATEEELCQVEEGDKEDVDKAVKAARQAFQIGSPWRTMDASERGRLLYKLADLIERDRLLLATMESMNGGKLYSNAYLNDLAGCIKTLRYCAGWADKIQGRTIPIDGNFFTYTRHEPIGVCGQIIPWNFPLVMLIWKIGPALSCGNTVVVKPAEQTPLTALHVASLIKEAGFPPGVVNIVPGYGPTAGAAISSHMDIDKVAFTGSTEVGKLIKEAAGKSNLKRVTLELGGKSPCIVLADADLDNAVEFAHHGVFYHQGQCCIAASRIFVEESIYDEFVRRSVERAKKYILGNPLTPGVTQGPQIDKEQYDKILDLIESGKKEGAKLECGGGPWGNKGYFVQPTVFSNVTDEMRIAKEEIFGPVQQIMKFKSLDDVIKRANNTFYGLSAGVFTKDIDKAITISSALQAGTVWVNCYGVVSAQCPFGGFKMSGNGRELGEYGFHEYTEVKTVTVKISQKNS

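For activity, negative = inhibition in this document: plate controls were no enzyme wells and a reference inhibitor.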
Potency is read from the fitted curve at half-maximal effect.

activity, negative = inhibition, inactive:
C=CC1=C2C=C(C3CC3)N(C(CO)CO)C=C2C(=O)C(C)(OC(=O)c2ccco2)C1=O (centres undefined) -4.41% [at 13.5 µM]

Potency, inactive:
Cc1cc(C)n(-c2nc(C(F)(F)F)nc3ccccc23)n1
O=C(Nc1ccc(Br)c2cccnc12)c1ccc(Cn2cc([N+](=O)[O-])cn2)o1
O=C(CSc1nnc(-c2ccncc2)n1-c1ccc(Cl)cc1)Nc1ccc(C(=O)O)cc1
COc1ccccc1N1CCN(CC(=O)NCCc2ccc(S(N)(=O)=O)cc2)CC1
COc1ccc(NC(=O)C(Br)C(C)C)cc1 (centres undefined)
CC(=O)Oc1ccccc1C1=NN(C(C)=O)C(c2ccccc2)C1 (centres undefined)
COc1cccc(OC)c1C(=O)Nc1ccc(Cc2ccncc2)cc1
Cc1cc2ccccc2n1CCC(=O)O
Cc1ccc(C)c(Cn2cnc3c(oc4ccccc43)c2=O)c1
Cc1ccc(C(c2nnnn2C(C)(C)C)N2CCc3ccccc3C2)cc1 (centres undefined)
COC(=O)Cc1ccc(Oc2ncc(C(F)(F)F)cc2Cl)cc1
Cc1ccc(N(C(=O)c2ccc(S(=O)(=O)N(C)C)cc2)C2C=CS(=O)(=O)C2)cc1 (centres undefined)
NC(=O)C[n+]1cccc(C(N)=O)c1
COc1ccc(/C=C2\SC(=N)N(c3ccc(F)cc3)C2=O)cc1
O=C1NC(=Nc2ccc(Cl)cc2)SC1Cc1cccc(Cl)c1Cl (centres undefined)
CSc1nnc2c(n1)OC(c1ccsc1)N(C(C)=O)c1ccccc1-2 (centres undefined)
CCN(CCCNC(=O)CCn1c(=O)[nH]c2ccsc2c1=O)c1ccccc1
O=C(COc1ccc(Br)cc1F)NC1CCN(Cc2ccccc2)CC1
CCC(C)[C@@H](N)C(=O)O (some centres undefined)
CCc1cc(CNC(=O)CC2C(=O)NCCN2CC2CCCCC2)on1 (centres undefined)
Cc1ccccc1-n1cc(CNC(=O)CC2C(=O)NCCN2C/C=C/c2ccccc2)cn1 (centres undefined)
CN(CCOc1ccc(Br)cc1)CC(=O)Nc1cccc(S(=O)(=O)NC2=NCCC2)c1
C=CCC1(CC=C)CCCN1C(=O)CC1C(=O)NCCN1Cc1ccccc1OC (centres undefined)
O=C(Nc1ccccc1-c1ccccc1)c1cccs1
COc1cc(OC)c(C(=O)OCC(=O)N2CC(=O)Nc3ccccc32)cc1OC
Cc1noc(C)c1/C=N/Nc1ccc2ccccc2n1
O=C(O)CS/C(=C\c1ccc(F)cc1)c1nc2ccccc2s1
COc1ccc(S(=O)(=O)N(C)C)cc1NC(=O)CSc1ncccn1
O=C(CCNC(=O)c1ccc([N+](=O)[O-])cc1)Nc1ccccc1N1CCOCC1
COc1ccc(N2C(=O)C(O)C2c2ccc(C)cc2)cc1 (centres undefined)
Cc1ccc(SCCC(=O)NCc2ccccn2)cc1
O=C(CN1C(=O)NC2(CCCCCC2)C1=O)NC1CC1
CN(C)NC(=O)C(NC(=O)c1ccc(N)cc1)C12CC3CC(CC(C3)C1)C2 (centres undefined)
c1ccc(Cc2cc[n+](Cc3ccccc3)cc2)cc1
CCCSc1ncccc1C(=O)O
O=C(c1ccc(CN2CCOCC2)cc1)N1CCN(c2ccccc2F)CC1
COc1ccc2ccccc2c1CNc1nnnn1C
CC(=O)NCCc1nc2cc(NC(=O)c3ccccc3)ccc2n1C
CC(C)(C)n1nnnc1C(c1cccs1)N(Cc1cccnc1)CC1CCCO1 (centres undefined)
CCCCOc1ccc(C(=O)NCc2ccco2)cc1
O=C(Nc1ccccc1)c1ccc2c(c1)OCO2
Cc1ccc2nc(-c3ccncc3)cc(C(=O)Nc3ccc(OC(F)F)cc3)c2c1
COc1ccc(CN(C)C(C)C(=O)NC2CCCc3ccccc32)cc1 (centres undefined)
O=C(c1cn2ccccc2n1)N1CCc2c([nH]c3ccccc23)C1c1ccccn1 (centres undefined)
CCCCN1C(=S)NC[C@@H]1C(C)CC (some centres undefined)
O=C(COc1ccccc1[N+](=O)[O-])NC1CC1
COc1ccc(-c2c(C)cc3oc(=O)cc(-c4ccccc4)c3c2C)cc1F
O=C(O)Cc1ccc(-c2ccccc2)cc1
NC(=O)COC(=O)/C=C/c1ccc2ccccc2n1
O=C(Nc1nc(-c2cccnc2)cs1)c1ccccc1F
CCOC(=O)CSc1nnc(-c2ccc([N+](=O)[O-])cc2)o1
CC(=O)c1ccc(N2CCN(S(=O)(=O)c3c(C)[nH]c(=O)[nH]c3=O)CC2)cc1
COc1ccc(N2CCN(C(=O)CCSCc3ccccc3F)CC2)cc1
CCOc1ccccc1/C=N/NC(=O)CNC(=O)COc1ccccc1
Cn1c(CCC(=O)OCC(=O)NCc2ccccc2Cl)nc(=O)c2ccccc21
Cc1ccc(S(=O)(=O)/N=C(\N)c2ccc(F)cc2)cc1
COc1cccc2cc(S(=O)(=O)c3ccc(C)cc3)/c(=N/NS(=O)(=O)c3ccc(C)cc3)oc12
C=CCN(c1ccccc1C(=O)NCC(=O)OCC)S(=O)(=O)c1ccc(C)cc1
CN1CCN(C2=NCCO2)CC1
COc1ccc(N(C)S(=O)(=O)c2cccc3nsnc23)cc1
CCOC(=O)N1CCC(=NNC(N)=O)CC1
CCN(CCn1cccn1)C(=O)CC1C(=O)NCCN1Cc1cccc(OC)c1OC (centres undefined)
S=C(Nc1ccc2c(c1)OCO2)N1CCCC1
Cc1ccc(OCc2n[nH]c(=S)n2-c2ccc(C)cc2)cc1
O=C(CN1C(=O)c2ccccc2S1(=O)=O)N1CCc2ccccc21
COc1ccc(-c2nnc(SCC(=O)c3ccco3)n2-c2ccccc2)cc1
CC(OC(=O)c1ccc2ccccc2n1)C(=O)c1ccccc1 (centres undefined)
O=C(COc1ccc(Cl)cc1[N+](=O)[O-])N1CCCCC1
COc1cc(-c2nn3c(-c4cccc(C)c4)nnc3s2)cc(OC)c1OC
COc1ccc(C(=O)CSc2nccc(=O)[nH]2)cc1
CC(C)NC(=O)NCCCCCCS(C)=O (centres undefined)
CCOC(=O)c1ccc(NC(=O)Cn2nnc(-c3ccc(C)cc3)n2)cc1
Cc1nnc(N/N=C/c2ccccn2)[nH]c1=O
COc1ccc(OCC(=O)NNC(=O)c2cccc(C)c2)cc1
COc1ccc(-c2cc(C(=O)NCCCn3ccnc3)no2)cc1
O=Cc1cn(Cc2ccccc2)nc1-c1cccnc1
CC(CCO)Nc1nc2c([nH]1)c(=O)n(C)c(=O)n2C (centres undefined)
C=CCc1cccc2cc(C(=O)Nc3ccc(NC(C)=O)cc3)c(=O)oc12
O=C(NCc1ccccn1)c1cc(Br)ccc1Cl
COc1ccc(CCn2ccc(O)c(Cc3ccc(Cl)cc3Cl)c2=O)cc1OC
CC(N=Cc1nc(-c2ccccc2)oc1O)c1ccccc1 (centres undefined)
CC1(C)CC(=O)C2=C(C1)Nc1cc(C(=O)c3ccccc3)ccc1NC2c1ccccn1 (centres undefined)
Cc1ccc(NC(=O)Nc2nnc(-c3ccncc3)s2)cc1
CC(O)c1cccc(NC(=O)Cc2cccc3ccccc23)c1 (centres undefined)
COc1ccc(OC)c(Cc2nnc(CCC(=O)NC3CCCC3)o2)c1
Cc1onc(C(=O)NCc2ccc(F)cc2)c1[N+](=O)[O-]
CCOC(=O)/C(C#N)=C/c1ccc(OCC(=O)Nc2ccccc2)c(OC)c1
Cc1nnc(SC(C(=O)Nc2cc(Cl)cc(Cl)c2)c2ccccc2)[nH]c1=O (centres undefined)
CCOC(=O)Cn1nnnc1C
COc1cc(NC(=O)COc2ccccc2Cl)ccc1NC(=O)C(C)C
CN(C)c1cc[n+](Cc2ccccc2)cc1
O=C(CSc1nncs1)NC1CCCc2ccccc21 (centres undefined)
Cc1nnc(SCc2cccc(Cl)c2)n(N)c1=O
CCCCCCCC/C=C\CCCCCCCC(=O)OC[C@H](CO)OC(C)=O
COC/C=C/C1=CC2=CC(=O)C(C)(OC(=O)CCC(=O)OC)C(=O)C2=CO1 (centres undefined)
CC(=O)N1CCN(CCN=CC2=C(O)CC(C)(C)CC2=O)CC1
COc1ccccc1NC(=S)N1CCC(NC(=O)C23CC4CC(CC(C4)C2)C3)CC1
O=S(=O)(NCCc1ccccc1)c1ccccc1

Potency, active:
COc1cc(C2CC(=O)N3CN(Cc4ccccc4)CSC3=C2C#N)ccc1OCc1ccccc1 (centres undefined) 10 µM
CC(C)CCN1CCN(C/C=C/c2ccco2)CC1CCO (centres undefined) 28.2 µM
CCc1ccc(-n2c(=S)sc3c(=O)n(-c4ccccc4OC)c(=S)[nH]c32)cc1 12.6 µM
O=C(NCc1nnc(SCC(=O)N2CCCc3ccccc32)o1)c1ccccc1F 28.2 µM
CCOC(=O)C1=C(NC(=S)NC(=O)c2ccccc2)c2ccccc2CC1(C)C 20 µM
CC(=O)COc1ccc2c(-c3ccccc3)cc(=O)oc2c1 6.31 µM
N#Cc1c(/N=C/N2CCCC2)oc(-c2ccccc2)c1-c1ccccc1 7.94 µM
CCOC(=O)CN1C(=O)C(=O)c2cc(C)ccc21 0.178 µM
O=C(NCc1ccc(Cl)cc1)c1cc(=O)nc2sc(-c3ccccc3)nn12 5.01 µM
CCc1nnc(NC(=O)CSc2nc3c(c(=O)n2-c2ccccc2OC)SCC3)s1 22.4 µM
Cc1ccc(/C=C/C(=O)Nc2cc(S(=O)(=O)N3CCCCCC3)ccc2OCC(F)(F)F)o1 28.2 µM
CCCc1nc2sc3c(c2c(=O)n1NC(=O)CCCl)CCCC3 14.1 µM
O=C(CN1CCN(c2ccccc2F)CC1)c1ccc2c(c1)OCO2 14.1 µM
CCOC(=O)c1oc2c(CN3CCN(CCO)CC3)c(O)c(CC)cc2c(=O)c1-c1nc2ccccc2s1 28.2 µM
CCCCOC(=O)c1ccc(N2C(=O)CC(N3CCN(C/C=C/c4ccccc4)CC3)C2=O)cc1 (centres undefined) 12.6 µM
COc1cc(OC)c(-n2c(C)cc(C=O)c2C)cc1Cl 7.08 µM
COC(=O)[C@@H](NC(=O)NCc1cccc(OC)c1)C(C)C 10 µM
CCOc1ccc(NS(=O)(=O)c2cc(C)c(C)cc2C)cc1 7.94 µM
Cc1ccc(S(=O)(=O)N2CCC(C(=O)OCC(=O)N3CC(=O)Nc4ccccc43)CC2)cc1 12.6 µM
COC(=O)c1ccc(NCC(=O)c2ccccc2)cc1 11.2 µM
Cc1cc(C)c(S(=O)(=O)NCC2CCC(C(=O)NCc3ccc4c(c3)OCO4)CC2)c(C)c1 (centres undefined) 28.2 µM
O=C(Nc1ccccc1Cc1ccccc1)c1ccc2c(c1)SC1=NS(=O)(=O)CCN12 7.94 µM
CC(=O)NC(Cc1ccc(F)c(F)c1)C(=O)NC1CCN(c2nnnn2-c2ccccc2)CC1 (centres undefined) 3.16 µM
CCCC(O)(CCC)C(=O)NN(C(=O)CCl)c1cccc(C)c1 39.8 µM
O=C(CN1CCN(c2ccc(O)cc2)CC1)NC1CCCc2ccccc21 (centres undefined) 11.2 µM
